Bioassay records as filed in PubChem.
An excerpt weighted towards active compounds, which were near 6.3% of everything screened.
MPTP inh: mitochondrial permeability transition pore inhibitors, primary screen, biochemical, isolated mouse mitochondria, absorbance; Ca2+ swelling absorbance, 30 min; inhibition, % at 10 µM; 360,000 tested, 1.4% active;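 active = inhibition of 50% or more, scaled per plate between neutral and stimulator controls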
TIM10 inh: growth inhibitors of isogenic TIM10 control yeast, primary screen, counter-screen for tim10-1 yeast inhibitor project, luminescence, uHTS | 330,000 tested, 1.4% active | AID 463195, 2010 | S. cerevisiae TIM10 strain growth, BacTiter-Glo luminescence, 24 h | inhibition, % at 10 µM;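 active = inhibition of 40% or more at the single tested concentration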;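 also: wild-type TIM10 isogenic control strain grown at permissive 25 °C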
tim10-1 inh: growth inhibitors of tim10-1 mutant yeast, primary screen, luminescence, uHTS; S. cerevisiae tim10-1 ts strain growth, BacTiter-Glo, 24 h; inhibition, % at 20 µM; 330,000 tested, 2.2% active; AID 463190, 2010;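 active = inhibition of at least 40%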;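 also: mutant grown at 25 °C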
Mdm2-MdmX inh: inhibitors of human Mdm2-MdmX association, primary screen, cell-based, luminescence, split luciferase, SaOS-2, uHTS; 330,000 tested, 3% active; inhibition, % at 8 µM; Protein Mdm4 (Homo sapiens) + E3 ubiquitin-protein ligase Mdm2 (Homo sapiens), …; SaOS-2 split-luciferase Mdm2/MdmX complementation;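 active = inhibition of at least 50% at 8 µM in the primary screen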
Target sequence (O15151 whole entry, looked up): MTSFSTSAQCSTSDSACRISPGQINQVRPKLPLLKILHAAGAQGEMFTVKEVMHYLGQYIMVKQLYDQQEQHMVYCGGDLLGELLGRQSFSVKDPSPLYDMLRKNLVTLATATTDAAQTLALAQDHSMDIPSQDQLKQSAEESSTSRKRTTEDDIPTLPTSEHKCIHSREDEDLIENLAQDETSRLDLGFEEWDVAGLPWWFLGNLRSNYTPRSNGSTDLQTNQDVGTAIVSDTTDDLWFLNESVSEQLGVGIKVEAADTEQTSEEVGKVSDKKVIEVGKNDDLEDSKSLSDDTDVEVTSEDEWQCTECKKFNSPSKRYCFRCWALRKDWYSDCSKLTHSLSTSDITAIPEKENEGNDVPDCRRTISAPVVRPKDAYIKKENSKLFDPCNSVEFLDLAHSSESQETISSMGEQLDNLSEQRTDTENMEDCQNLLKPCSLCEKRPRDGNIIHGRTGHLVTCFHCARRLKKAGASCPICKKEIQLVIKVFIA
Target sequence (Q00987 whole entry, looked up): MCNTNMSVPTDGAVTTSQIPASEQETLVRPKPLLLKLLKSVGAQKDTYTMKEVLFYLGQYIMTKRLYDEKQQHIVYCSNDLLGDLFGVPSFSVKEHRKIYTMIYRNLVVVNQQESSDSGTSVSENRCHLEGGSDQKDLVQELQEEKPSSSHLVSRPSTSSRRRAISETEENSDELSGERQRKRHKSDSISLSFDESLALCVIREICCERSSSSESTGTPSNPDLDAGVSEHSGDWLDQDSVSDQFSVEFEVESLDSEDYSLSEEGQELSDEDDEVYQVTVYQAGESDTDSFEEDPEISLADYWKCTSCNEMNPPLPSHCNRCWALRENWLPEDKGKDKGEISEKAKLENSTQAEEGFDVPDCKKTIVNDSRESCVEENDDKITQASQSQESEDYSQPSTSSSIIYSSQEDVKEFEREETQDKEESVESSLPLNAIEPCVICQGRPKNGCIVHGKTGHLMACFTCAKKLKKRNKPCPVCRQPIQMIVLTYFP
tim23-1 inh: growth inhibitors of tim23-1 mutant yeast, primary screen, luminescence, uHTS; 330,000 tested, 1.3% active; S. cerevisiae tim23-1 growth, BacTiter-Glo luminescence, 24 h; inhibition, % at 20 µM;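 active = growth inhibition of the mutant yeast at or above 50%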;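 also: temperature-sensitive mutant grown at 25 °C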
MPTP counter: fluorescence retest of MPTP screen hits in isolated mitochondria, single concentration; shares compounds with MPTP inh; membrane potential, Rhodamine 123 fluorescence; inhibition, % at 10 µM; 5,000 tested, 78% active; AID 624504, 2012; in the data active = inhibition above about 22%
MPTP swell DR: mitochondrial permeability transition pore inhibitors, dose response, biochemical, absorbance, uHTS hits | isolated mitochondria swelling | IC50, µM | shares compounds with MPTP inh | 780 tested, 58% active; in the data active = IC50 below about 20 µM
MPTP counter DR: fluorescent counter-screen in isolated mitochondria, dose response, counter-screen for MPTP inhibitor project, biochemical, fluorescence, uHTS hits. shares compounds with MPTP inh. 780 tested, 49% active. IC50, µM. isolated mitochondria counterscreen, fluorescence read-out; in the data active = IC50 below about 80 µM
Large screens that a line does not name were inactive (follow-up assays come after a bar, where shown).

C[C@@H]1CN([C@H](C)CO)C(=O)CCCn2nncc2CO[C@@H]1CN(C)S(=O)(=O)c1ccc(F)cc1	none (no result: TIM10 inh, tim10-1 inh, Mdm2-MdmX inh, tim23-1 inh)
CCc1ccc(/C=C/C(=O)c2ccc(N3CCOCC3)cc2)cc1	MPTP inh 68.5 | MPTP counter inactive | MPTP swell DR inactive | MPTP counter DR 18.9
O=C(Nc1ccc(Cl)cc1)N1CCC(c2ccccc2)C1 (configuration not stated)	MPTP inh 86 | MPTP counter 91
CC(O)(c1cccnc1)c1nc(-c2cccc3cccnc23)cs1 (configuration not stated)	none (no result: TIM10 inh, tim10-1 inh, Mdm2-MdmX inh, tim23-1 inh)
CN(N)c1nc(C(F)(F)F)nc2ccccc12	none
Cc1ccc(Cl)cc1-c1cc(C(=O)N2CCc3ccccc3C2)[nH]n1	none (no result: TIM10 inh, tim10-1 inh, Mdm2-MdmX inh, tim23-1 inh)
O=C(/C=C/c1cc([N+](=O)[O-])ccc1OC(F)F)Nc1cccc(OC(F)F)c1	MPTP inh 99 | MPTP counter 72
Cc1ccc(-c2cc(C(=O)NC3=NCCS3)c3ccccc3n2)cc1C	none (no result: TIM10 inh, tim10-1 inh, Mdm2-MdmX inh, tim23-1 inh)
O=C(Oc1ccccc1-c1nnco1)c1ccc(Cl)cc1	none
COc1ccc(S(=O)(=O)N2CCN(c3ccc(C)cc3C)CC2)cc1OC	MPTP inh 57 | MPTP counter 82
O=C(/C=C/c1ccccc1[N+](=O)[O-])Oc1ccccc1	none (no result: MPTP inh)
CN(NS(=O)(=O)c1ccc(Br)cc1)c1nc(C(F)(F)F)nc2ccccc12	MPTP inh 73 | MPTP counter 86
CC1CCc2c(sc3nc(C4CC4)nc(N4CCN(C(=O)c5ccco5)CC4)c23)C1 (configuration not stated)	MPTP inh 64 | MPTP counter 68
S=C(NCc1cccnc1)Nc1ccc(Cl)c(Cl)c1	MPTP inh 71.1 | MPTP counter 93.0
O=C1Cc2ccccc2Sc2cc(OCCCN3CCCCC3)ccc21	MPTP inh 71 | MPTP counter inactive | MPTP swell DR 9.9 | MPTP counter DR inactive
O=[N+]([O-])c1ccc(/C=N/Nc2ccc3ccccc3c2)o1	MPTP inh 79 | MPTP counter 32
CCCCN(C)C(=O)c1ccc(Nc2nc(C(N)COCc3ccccc3)cs2)nc1 (configuration not stated)	none (no result: TIM10 inh, tim10-1 inh, Mdm2-MdmX inh, tim23-1 inh)
O=C1NC[C@H](CCCCN2C[C@H](Cc3ccc(O)cc3)N(CCC3CCCCC3)C(=O)C2=O)N(CCC2CCCCC2)C1=O	none (no result: TIM10 inh, tim10-1 inh, Mdm2-MdmX inh, tim23-1 inh)
CC1CCCN(c2ccc(C(=O)Nc3ccc4c(c3)OCO4)cc2[N+](=O)[O-])C1 (configuration not stated)	MPTP inh 57.6 | MPTP counter 42.7
Cc1ccc(F)c(S(=O)(=O)NC(=O)C2(C)CCN2C(=O)Cc2cc(F)ccc2F)c1 (configuration not stated)	none (no result: TIM10 inh, tim10-1 inh, Mdm2-MdmX inh, tim23-1 inh)
C=CCN(c1ccccc1)S(=O)(=O)c1cccc(C(=O)Nc2nnc(SCC)s2)c1	MPTP inh 67.3 | MPTP counter 66.7
NNC(=O)c1ccc(Cn2cc(Cl)cn2)cc1	none
Cc1oc(S(=O)(=O)N2CCCCC2)cc1NC(=O)Nc1ccc(F)cc1	MPTP inh 77 | MPTP counter 87
OC[C@@H]1CN(Cc2ccccc2)C[C@H](n2cnc3c(N4CCOCC4)ncnc32)O1	none (no result: TIM10 inh, tim10-1 inh, Mdm2-MdmX inh, tim23-1 inh)
O=C(NNc1nc2c(F)cccc2s1)c1ccc(F)cc1	MPTP inh 66 | MPTP counter 90
O=C(CSc1nnc(CNC(=O)c2cccs2)o1)c1ccc(Cl)cc1	MPTP inh 77 | MPTP counter 30
C/C(=N\NS(=O)(=O)c1ccccc1)c1cc(Cl)cc(Cl)c1O	MPTP inh 62 | MPTP counter 75
CC1(c2nnnn2Cc2ccccc2)CCC(=O)N1Cc1cccnc1 (configuration not stated)	none (no result: TIM10 inh, tim10-1 inh, Mdm2-MdmX inh, tim23-1 inh)
CC(C)(C)CC(C)(C)NCC(O)COc1c(F)cc(Br)cc1F (configuration not stated)	MPTP inh 102 | MPTP counter inactive | MPTP swell DR 7.1 | MPTP counter DR 57
CCc1nc2c(OCC(=O)C(C)(C)C)cccn2c1N(C)C(=O)C(C)C	none (no result: TIM10 inh, tim10-1 inh, Mdm2-MdmX inh, tim23-1 inh)
O=C(Nc1cc(Cl)cc2c1-c1ccc(Cl)cc1C2O)C(Cl)Cl (configuration not stated)	MPTP inh 92.9 (no result: TIM10 inh, tim10-1 inh, Mdm2-MdmX inh, tim23-1 inh) | MPTP counter 75.7
